Laboratory results taken from PubChem BioAssay (EPA / NIEHS).
Several values for one entry are separate records, joined by “and”; a condition that tells them apart may be missing. Equal values may be shown once. Inconclusive results are not listed. Activity calls are given as the source filed them. How the source made its calls: active means hit-call score of the fitted dose curve at least 0.9, where 1 is the maximum; inconclusive means response in the unintended direction; inactive means score below 0.9.

Key:
[1] = ACEA_ER_AUC_viability: ACEA Biosciences xCELLigence Real-Time Cell Analysis on Estrogen Receptor Agonism for Viability (AID 2283782);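 further: continuous compound exposure with impedance area under curve over 80 h; hit means loss of impedance signal meaning reduced cell growth or viability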
Procedure, shortened: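 T47D cells preconditioned in phenol red-free RPMI with charcoal-stripped FBS, then dosed with 8-point 1:4 series from 100 uM (up to 0.5% DMSO). Impedance monitored up to ~80 h; area-under-curve loss versus DMSO taken as viability.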

AR (gene 367) [2] = molecular target: AR (gene 367) (UniProt P10275); test: ACEA_AR_agonist_80hr: ACEA Biosciences xCELLigence Real-Time Cell Analysis on Androgen Receptor Agonism for Proliferation (AID 2283783);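 further: hits increase impedance growth signal above DMSO baseline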
AR (gene 367), sequence (P10275 whole entry, looked up): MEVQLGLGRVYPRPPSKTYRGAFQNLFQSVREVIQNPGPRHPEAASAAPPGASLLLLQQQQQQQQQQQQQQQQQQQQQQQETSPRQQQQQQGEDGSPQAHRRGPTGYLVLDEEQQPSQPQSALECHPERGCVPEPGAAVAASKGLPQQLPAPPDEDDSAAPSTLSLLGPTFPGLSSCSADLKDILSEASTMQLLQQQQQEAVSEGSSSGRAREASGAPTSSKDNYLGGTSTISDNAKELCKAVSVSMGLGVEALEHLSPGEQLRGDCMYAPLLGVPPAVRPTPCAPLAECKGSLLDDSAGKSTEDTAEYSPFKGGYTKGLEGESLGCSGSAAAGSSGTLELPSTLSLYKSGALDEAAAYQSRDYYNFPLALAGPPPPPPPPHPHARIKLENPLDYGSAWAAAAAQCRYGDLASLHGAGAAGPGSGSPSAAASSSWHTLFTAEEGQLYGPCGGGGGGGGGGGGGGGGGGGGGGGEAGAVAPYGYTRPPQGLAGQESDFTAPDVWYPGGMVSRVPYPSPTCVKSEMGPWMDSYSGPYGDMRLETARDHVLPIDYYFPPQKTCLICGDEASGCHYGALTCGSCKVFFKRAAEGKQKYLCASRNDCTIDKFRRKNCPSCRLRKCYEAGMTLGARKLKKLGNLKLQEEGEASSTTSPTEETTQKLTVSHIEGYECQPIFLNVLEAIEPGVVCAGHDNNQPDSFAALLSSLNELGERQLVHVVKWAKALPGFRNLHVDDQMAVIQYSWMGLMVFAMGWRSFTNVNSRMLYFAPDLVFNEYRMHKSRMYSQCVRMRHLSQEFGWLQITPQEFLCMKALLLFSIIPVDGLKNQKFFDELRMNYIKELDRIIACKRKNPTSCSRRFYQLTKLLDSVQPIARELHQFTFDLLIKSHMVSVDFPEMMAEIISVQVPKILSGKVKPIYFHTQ
Procedure, shortened: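 Proliferation of 22Rv1 prostate cancer cells tracked by electrical impedance, endpoint taken at 80 hours after dosing. Eight-point 1:4 dilutions from 100 uM maximum final, duplicate; testosterone and MG132 as positive controls, assay media as negative.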

[3] = STM_H9_NormalizedViability: Cytotoxicity Assessment at 120 hours in the Stemina devTOX quickPredict H9 human embryonic stem cell (hESC)-based Assay (AID 2283784)
Procedure, shortened: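 Pluripotent H9 hESCs were exposed, with chemical and media replaced every 24 h. Viability was read by CellTiter-Fluor fluorescence, background-corrected and normalized to the 0.1% DMSO neutral control per plate. Loss of signal was fitted.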

AR (gene 367) [4] = molecular target: AR (gene 367) (UniProt P10275); test: ACEA_AR_antagonist_80hr: ACEA Biosciences xCELLigence Real-Time Cell Analysis on Androgen Receptor Antagonism for Proliferation (AID 2283787);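 further: 22Rv1 human prostate cancer cells with growth followed by electrical impedance; hits lower the impedance growth signal relative to DMSO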
Procedure, shortened: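 22Rv1 cells in assay medium, growth tracked by electrical impedance; compounds eight-point 1:4 dilutions from 100 uM final, duplicate plates. Endpoint at 80 h; loss of signal versus DMSO.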

Question: With `O=C(O)Cc1cc(I)c(Oc2cc(I)c(O)c(I)c2)c(I)c1` as the molecule, how does the outcome [1] read?
Answer: inactive

Question: With `NC(=O)N(O)[C@@H]1C=C[C@H](Oc2cccc(Oc3ccc(F)cc3)c2)C1` as the molecule, how does the AC50 [1] read?
Answer: 92.6 µM (active)

Question: For `CCCCCCCCCCCCCC[N+](C)(C)C`, which AC50 [1] is on record?
Answer: 15.9 µM (active) and 6.59 µM (active)

Question: Which outcome (AR (gene 367) [2]) does the source give for `N#C[C@@H]1CC(F)(F)CN1C(=O)CNC1CC2CCC(C1)N2c1ncccn1` (stereo partly specified) here?
Answer: inactive

Question: What about the outcome [3] of the same molecule?
Answer: inactive

Question: And the outcome (AR (gene 367) [4])?
Answer: inactive

Question: With `O=C(O)c1ccccc1C(c1ccc(O)cc1)c1ccc(O)cc1` as the molecule, how does the outcome [1] read?
Answer: inactive

Question: And the outcome (AR (gene 367) [4])?
Answer: inactive

Question: For `C#C[C@]1(O)CC[C@H]2[C@@H]3CCC4=CC(=O)CC[C@@H]4[C@H]3CC[C@@]21C`, which AC50 [3] is on record?
Answer: 82 µM (active)

Question: For `O=C(/C=C/c1ccc(O)cc1)CC(=O)/C=C/c1ccc(O)cc1`, which outcome [1] is on record?
Answer: inactive

Question: What about the outcome (AR (gene 367) [2]) of the same molecule?
Answer: inactive

Question: And the AC50 (AR (gene 367) [4])?
Answer: 29.9 µM (active)

Question: Which AC50 [1] does the source give for `CCN(CC)CCNc1ccc(CNC=O)c2sc3ccc(OC)cc3c(=O)c12` here?
Answer: 83.2 µM (active)

Question: What about the AC50 [3] of the same molecule?
Answer: 8.22 µM (active)

Question: With `O=[N+]([O-])c1ccc(O)cc1` as the molecule, how does the outcome [1] read?
Answer: inactive

Question: Which outcome [1] does the source give for `CN1CCC[C@H]1c1cccnc1` here?
Answer: inactive

Question: And the outcome [3]?
Answer: inactive

Question: For `c1ccc2c(c1)ccc1ccccc12`, which outcome [1] is on record?
Answer: inactive

Question: And the AC50 [3]?
Answer: 79.9 µM (active)

Question: What about the AC50 (AR (gene 367) [4]) of the same molecule?
Answer: 50 µM (active)

Question: Which results are given for `Nc1cccc2c(N)cccc12`?
Answer: outcome [1]: inactive; AC50 (AR (gene 367) [2]): 0.115 µM (active); outcome [3]: inactive; AC50 (AR (gene 367) [4]): 77.8 µM (active)

Question: What does the source list for `CCCCC[C@H](O)CC(=O)CCc1ccc(O)c(OC)c1`?
Answer: outcome [1]: inactive; outcome (AR (gene 367) [2]): inactive

Question: What does the source list for `CCCCCCCCCCCCc1ccccc1S(=O)(=O)O`?
Answer: AC50 [1]: 83.7 µM (active); outcome (AR (gene 367) [2]): inactive; outcome [3]: inactive; AC50 (AR (gene 367) [4]): 72.9 µM (active)

Question: With `C[C@@H]1C[C@H]2[C@@H]3CCC4=CC(=O)C=C[C@]4(C)[C@@]3(F)[C@@H](O)C[C@]2(C)[C@@]1(O)C(=O)COP(=O)(O)O` as the molecule, how does the outcome [1] read?
Answer: inactive

Question: And the AC50 [3]?
Answer: 15.2 µM (active)

Question: For `COc1ccc([N+](=O)[O-])cc1N`, which outcome [3] is on record?
Answer: inactive

Question: For `Oc1cc2ccccc2c2ccccc12`, which AC50 [1] is on record?
Answer: 4.66 µM (active)

Question: And the outcome (AR (gene 367) [2])?
Answer: inactive

Question: What about the AC50 (AR (gene 367) [4]) of the same molecule?
Answer: 8.26 µM (active)

Question: Which AC50 [1] does the source give for `Cc1cc(CCN2CCN(c3nsc4ccccc34)CC2)cc2c1NC(=O)CC2(C)C` here?
Answer: 18.2 µM (active)

Question: And the AC50 [3]?
Answer: 6.3 µM (active)

Question: What about the AC50 (AR (gene 367) [4]) of the same molecule?
Answer: 18.7 µM (active)

Question: Which AC50 [1] does the source give for `CN1CCN(c2ccccc2/C=C2\SCCN(c3ccc(Cl)c(Cl)c3)C2=O)CC1` here?
Answer: 50 µM (active)

Question: And the outcome [3]?
Answer: inactive

Question: Which results are given for `CCC(=C(c1ccc(O)cc1)c1ccc(OCCN(C)C)cc1)c1ccccc1`?
Answer: AC50 [1]: 5.17 µM (active) and 6.37 µM (active) and 12.9 µM (active); AC50 (AR (gene 367) [4]): 7.6 µM (active)

Question: Which outcome [1] does the source give for `CC(O)CO` (stereo unspecified) here?
Answer: inactive

Question: With `CC(=O)CC(C)(C)O` as the molecule, how does the outcome (AR (gene 367) [4]) read?
Answer: inactive

Question: With `O=c1c(-c2ccc(O)cc2)coc2cc(O)ccc12` as the molecule, how does the outcome (AR (gene 367) [2]) read?
Answer: inactive

Question: And the outcome (AR (gene 367) [4])?
Answer: inactive

Question: For `OCCC(F)(F)C(F)(F)C(F)(F)C(F)(F)C(F)(F)C(F)(F)C(F)(F)C(F)(F)F`, which outcome [1] is on record?
Answer: inactive

Question: What about the outcome (AR (gene 367) [4]) of the same molecule?
Answer: inactive

Question: For `COc1cc(CCC(=O)CC(=O)CCc2ccc(O)c(OC)c2)ccc1O`, which outcome [1] is on record?
Answer: inactive

Question: What about the outcome (AR (gene 367) [2]) of the same molecule?
Answer: inactive

Question: What about the AC50 (AR (gene 367) [4]) of the same molecule?
Answer: 74.6 µM (active)

Question: With `NC(=O)N1C(=O)C(C(=O)c2cc(Cl)cs2)c2cc(F)c(Cl)cc21` (stereo unspecified) as the molecule, how does the AC50 [1] read?
Answer: 87.5 µM (active)

Question: And the outcome (AR (gene 367) [4])?
Answer: inactive

Question: With `CCc1ccc(CCOc2ccc(CC3SC(=O)NC3=O)cc2)nc1` (stereo unspecified) as the molecule, how does the outcome [1] read?
Answer: inactive

Question: And the AC50 [3]?
Answer: 55.8 µM (active)
